Assay results as given in PubChem BioAssay.
Where “and” joins values, the source holds several entries; their conditions need not be identical. Equal values may be shown once. Where a structure was tested more than once in an assay, its records may differ in their call. Calls of active or inactive are those of the source. Rule as the data show it, unless noted: active = inhibition above about 80%; inactive = the rest.

How the values were obtained:
[1] = growth inhibition, single agents and combos, HTB85, cell-based, BGB or cisplatin IC20 combos, synergistic combos for chromothripsis tumors (AID 1671453); settings: HTB85 osteosarcoma cells, drug combinations, stronger effect = higher value;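 also: cells exposed for 96 hours before readout; 0% = vehicle DMSO and 100% = high DMSO killing control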
[2] = growth inhibition, single agents and combos, CRL2098, cell-based, BGB or cisplatin IC20 combos, synergistic combos for chromothripsis tumors (AID 1671454); settings: CRL2098 osteosarcoma cells, drug combinations, stronger effect = higher value;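 also: cells exposed for 96 h before readout; 0% = vehicle DMSO and 100% = killing by high DMSO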
[3] = growth inhibition, single agents and combos, HD-MB03, cell-based, BGB or cisplatin IC20 combos, synergistic combos for chromothripsis tumors (AID 1671455; in the data active = inhibition above about 83%;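 also: 0% = vehicle DMSO and 100% = high DMSO as cytotoxic control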); settings: HD-MB03 medulloblastoma cells, stronger effect = higher value
[4] = growth inhibition, single agents and combos, UWB1.289, cell-based, BGB or cisplatin combos, synergistic combos for chromothripsis tumors (AID 1671456); settings: UWB1.289 ovarian carcinoma cells, stronger effect = higher value;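 also: cells exposed to compound for four days; 0% = vehicle DMSO and 100% = killing by high DMSO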
[5] = growth inhibition, single agents and combos, LFS_MB_2R, cell-based, cisplatin combos, synergistic combos for chromothripsis tumors (AID 1671457); settings: LFS_MB_2R medulloblastoma cells, stronger effect = higher value;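 also: cells exposed to compound for four days before readout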
[6] = growth inhibition, MDA-MB-436, cell-based, BGB or cisplatin combos, synergistic combos for chromothripsis tumors (AID 1671458; call rule not given here;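 also: cells exposed for 96 hours; 0% = vehicle DMSO and 100% = killing by high DMSO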); settings: MDA-MB-436 breast carcinoma growth inhibition, drug combinations, stronger effect = higher value
[7] = UWB1.289_BRCA1 ovarian cancer growth, cell-based, BGB or cisplatin combinations (AID 1671459); settings: UWB1.289 BRCA1 ovarian carcinoma, drug combinations, stronger effect = higher value
[8] = drug combination toxicity in non-malignant astrocytes – cell-based, BGB or cisplatin IC20 combos, cytotoxicity control for chromothriptic childhood tumor combination screen (AID 1671460); settings: Human astrocytes, viability inhibition, drug combinations, at 0.5 µM, stronger effect = higher value;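 also: cells exposed to compounds for 96 hours before viability readout; 0% = vehicle and 100% = killing control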
[9] = BT084 cell growth, single and combined drugs, ICGC_MB145, cisplatin and BGB IC40 combos (AID 1671461); settings: BT084 medulloblastoma cells, drug combinations, stronger effect = higher value;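 also: cells exposed to drugs for 96 hours; 0% = vehicle DMSO and 100% = high DMSO full killing control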
[10] = RCMB18 cell growth, single agent and combined, cisplatin and BGB IC40 combos (AID 1671462); settings: RCMB18 medulloblastoma cells, stronger effect = higher value;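 also: cells exposed to compound for four days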
[11] = CRL1545 cell growth, single agent and combined, cisplatin and BGB IC20 combos (AID 1671464); settings: CRL1545 osteosarcoma cells, stronger effect = higher value;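 also: cells exposed to compound for 96 hours before readout; 0% = vehicle DMSO and 100% = high DMSO killing control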
[12] = target: NAD(+) hydrolase SARM1 (Homo sapiens) (UniProt Q6SZW1); assay: blocking NAD cleavage by SARM1 SAM-TIR – cell lysate, NAD-Glo luminescence (AID 1508614;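 active = compound whose remaining NAD level is above about 45 nM, limit read from the data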;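 also: higher remaining NAD means stronger inhibition of SARM1 NADase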); settings: SAM-TIR HEK293T lysate NADase, at 1 µM, stronger effect = higher value
[13] = target: Mitogen-activated protein kinase 7 (Homo sapiens) (UniProt Q13164); assay: Gal4-ERK5 driven luciferase induction – cell-based, HTS, primary screen (AID 1508626;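 active = luciferase signal above three times the same-plate solvent-only control wells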;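 also: luciferase driven by Gal4-ERK5 fusion binding five Gal4 sites before minimal TATA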); settings: HeLa Gal4-ERK5 transactivation, 18 h, at 5 µM, stronger effect = higher value
[14] = galactose survival enhancers in mitochondrial complex I cybrids – cell-based, galactose medium, ATP luminescence, primary screen (AID 1645843;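 active = z-score of at least 1.8 in each of two replicates, scored against plate mean and spread of sample wells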;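 also: positive z means more ATP and so rescue of galactose-driven cybrid death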); settings: complex I mutant cybrid cells, 72 h, stronger effect = higher value
[15] = growth inhibition, single agent or in combination, cell-based, chromothripsis tumors, cisplatin or BGB combos (AID 1671449); settings: LFS_MB_P medulloblastoma cells;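 also: cells exposed for 96 hours; 0% = vehicle DMSO and 100% = killing by high DMSO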
[16] = growth inhibition, single agent and combos, cell-based, chromothripsis tumors, cisplatin or BGB combos (AID 1671450); settings: HDN33 neuroblastoma cells, stronger effect = higher value;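 also: cells exposed to compound for four days; 0% = vehicle DMSO and 100% = cell killing by high DMSO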
[17] = growth inhibition, single agents and combos, ICB984, cell-based, cisplatin or BGB combos, synergistic combos for chromothripsis tumors (AID 1671451; call rule not given here;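 also: cells exposed for 96 hours before readout; 0% = vehicle DMSO and 100% = killing by high DMSO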); settings: ICB984 medulloblastoma cells, drug combinations, stronger effect = higher value
[18] = growth inhibition, single agents and combos, LFS_MB_1R, cell-based, cisplatin or BGB combos, synergistic combos for chromothripsis tumors (AID 1671452); settings: LFS_MB_1R medulloblastoma cells, stronger effect = higher value;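 also: cells exposed for 96 hours before readout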
[19] = measured here: with cisplatin IC20, at 0.5 µM
[20] = measured here: with cisplatin IC20, at 5 µM
[21] = measured here: combination with BGB at IC20, at 0.5 µM
[22] = measured here: combination with cisplatin at IC20, at 0.5 µM
[23] = measured here: combo with BGB at IC20, at 0.5 µM
[24] = measured here: combo with cisplatin at IC20, at 0.5 µM
[25] = measured here: inhibition with BGB combination, at 0.05 µM
[26] = measured here: inhibition with cisplatin combination, at 0.05 µM
[27] = measured here: combination with cisplatin, at 0.5 µM
[28] = measured here: combination with cisplatin, at 5 µM
[29] = measured here: BGB combination, at 0.5 µM
[30] = measured here: BGB combination, at 5 µM
[31] = measured here: cisplatin combination, at 0.5 µM
[32] = measured here: cisplatin combination, at 5 µM
[33] = BGB combination, concentration series, at 5 µM
[34] = cisplatin combination, concentration series, at 5 µM
[35] = measured here: combo with BGB IC20
[36] = measured here: combo with cisplatin IC20
[37] = cisplatin combination, at 0.5 µM
[38] = measured here: BGB IC40 combination 0.05 uM, at 0.05 µM
[39] = measured here: BGB IC40 combination, at 0.05 µM
[40] = measured here: with BGB IC20 combination, at 0.5 µM
[41] = measured here: with cisplatin IC20 combination, at 0.5 µM
[42] = measured here: combination with BGB IC40, at 0.05 µM

Sequence of NAD(+) hydrolase SARM1 (Homo sapiens) (Q6SZW1 whole entry, looked up, the tested form may be a part): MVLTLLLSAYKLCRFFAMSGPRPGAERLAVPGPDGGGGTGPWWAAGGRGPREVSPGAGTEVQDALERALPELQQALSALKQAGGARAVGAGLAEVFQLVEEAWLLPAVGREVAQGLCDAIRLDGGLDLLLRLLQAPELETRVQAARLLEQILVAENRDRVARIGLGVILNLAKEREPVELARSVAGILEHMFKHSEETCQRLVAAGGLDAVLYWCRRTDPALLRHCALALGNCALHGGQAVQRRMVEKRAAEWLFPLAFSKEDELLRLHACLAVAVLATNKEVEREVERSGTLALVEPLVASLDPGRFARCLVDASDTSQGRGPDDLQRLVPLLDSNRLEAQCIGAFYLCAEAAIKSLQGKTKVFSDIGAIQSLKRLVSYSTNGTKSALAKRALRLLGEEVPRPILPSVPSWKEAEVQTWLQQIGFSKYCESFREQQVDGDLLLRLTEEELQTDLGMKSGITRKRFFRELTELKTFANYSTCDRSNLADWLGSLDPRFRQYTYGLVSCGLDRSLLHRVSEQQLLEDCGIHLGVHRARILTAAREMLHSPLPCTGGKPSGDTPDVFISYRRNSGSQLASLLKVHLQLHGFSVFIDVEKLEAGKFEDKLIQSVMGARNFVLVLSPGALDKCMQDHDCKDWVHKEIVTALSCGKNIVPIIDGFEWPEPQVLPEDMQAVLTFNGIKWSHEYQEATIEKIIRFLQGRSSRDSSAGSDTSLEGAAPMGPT
Sequence of Mitogen-activated protein kinase 7 (Homo sapiens) (Q13164 whole entry, looked up, the tested form may be a part): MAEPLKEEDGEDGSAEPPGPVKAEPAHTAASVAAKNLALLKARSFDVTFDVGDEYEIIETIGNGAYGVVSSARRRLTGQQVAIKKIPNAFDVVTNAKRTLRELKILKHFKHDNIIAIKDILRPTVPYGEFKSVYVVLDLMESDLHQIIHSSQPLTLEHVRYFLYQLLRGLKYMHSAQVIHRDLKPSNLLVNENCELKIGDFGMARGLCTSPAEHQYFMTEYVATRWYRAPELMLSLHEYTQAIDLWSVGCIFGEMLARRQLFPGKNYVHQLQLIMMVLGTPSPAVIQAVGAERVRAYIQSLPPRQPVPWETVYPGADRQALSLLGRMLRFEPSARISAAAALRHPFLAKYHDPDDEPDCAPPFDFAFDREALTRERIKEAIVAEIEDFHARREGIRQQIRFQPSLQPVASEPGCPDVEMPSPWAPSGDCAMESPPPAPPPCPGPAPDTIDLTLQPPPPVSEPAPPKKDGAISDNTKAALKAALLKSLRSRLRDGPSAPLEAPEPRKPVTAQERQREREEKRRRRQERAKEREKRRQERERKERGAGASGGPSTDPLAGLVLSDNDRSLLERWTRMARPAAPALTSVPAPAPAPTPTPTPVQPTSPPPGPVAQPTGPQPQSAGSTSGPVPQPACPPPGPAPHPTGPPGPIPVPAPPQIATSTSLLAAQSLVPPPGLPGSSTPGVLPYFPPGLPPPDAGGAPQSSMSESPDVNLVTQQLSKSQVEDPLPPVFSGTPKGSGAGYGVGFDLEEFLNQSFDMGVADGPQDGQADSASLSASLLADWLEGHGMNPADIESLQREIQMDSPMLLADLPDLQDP

CCn1cc(C(=O)O)c(=O)c2cc(F)c(N3CCNC(C)C3)c(F)c21 (stereo not drawn)
inhibition [1, 19]: -43.1% and 12.8%
inhibition [1, 20]: -15.2% and -22.2%
inhibition ([1]; single agent, at 5 µM): -37.9% and -11.7%
inhibition ([2]; at 0.5 µM): -101% (inactive) and -12.1% (inactive)
inhibition [2, 21]: -94% and -48.1%
inhibition [2, 22]: -123% and -10.4%
inhibition ([3]; at 0.5 µM): -11.4% (inactive) and -9.63% (inactive)
inhibition [3, 23]: -10.9% and -2.68%
inhibition [3, 24]: -12.2% and -16.4%
inhibition ([4]; at 0.5 µM): -5.87% (inactive) and 3.27% (inactive)
inhibition [4, 25]: -15.8% and -6.81%
inhibition [4, 26]: -31.3% and -16.8%
inhibition ([5]; at 0.5 µM): -11.7% (inactive) and -17.4% (inactive)
inhibition [5, 27]: -16.5% and -22.2%
inhibition [5, 28]: -74.9% and -58.2%
inhibition ([6]; at 0.5 µM): -41.7% (inactive) and -18.1% (inactive)
inhibition [6, 29]: -27.8% and -13.8%
inhibition [6, 30]: -28.2% and -9.38%
inhibition [6, 31]: -66.9% and -25.1%
inhibition [6, 32]: -19.8% and -29.7%
inhibition [7, 33]: -32.2% and -2.47%
inhibition ([7]; at 0.5 µM): -9.31% (inactive) and 2.01% (inactive)
inhibition [7, 34]: -6.73% and 11.3%
inhibition [8]: -10.6% (inactive) and 4.2% (inactive)
inhibition [8, 35]: -11.6% and -0.829%
inhibition [8, 36]: -24.3% and -1.68%
inhibition ([9]; at 0.5 µM): -29.5% (inactive) and -34.2% (inactive)
inhibition [9, 37]: -4.32% and -19.8%
inhibition ([9]; cisplatin combination, at 5 µM): -10.2% and -20.4%
inhibition [9, 38]: -19.8% and -12.4%
inhibition ([9]; single agent, at 5 µM): -14.7% and -12.9%
inhibition ([10]; at 0.5 µM): -20.2% (inactive) and -5.16% (inactive)
inhibition ([10]; cisplatin combo, at 5 µM): -24.3% and 18.4%
inhibition [10, 39]: -16.8% and -25.7%
inhibition [10, 27]: -27.2% and 7.44%
inhibition ([10]; single agent, at 5 µM): -21.5% and -4.86%
inhibition ([11]; at 0.5 µM): -53.2% (inactive) and 15% (inactive)
inhibition [11, 40]: -48% and 1.95%
inhibition [11, 41]: -59.3% and 19.8%
inhibition ([11]; single agent, at 0.05 µM): -84.2% and 11.3%
inhibition ([11]; single agent, at 5 µM): -56% and 4.55%

Cc1oncc1C(=O)Nc1ccc(C(F)(F)F)cc1
remaining NAD [12]: 10 nM (inactive)
luciferase signal [13]: 120 AU (inactive)
z-score [14]: 1.22 (inactive) and 1.26 (inactive) and 0.055 (inactive)
inhibition ([15]; at 0.5 µM, stronger effect = higher value): -30.3% (inactive)
inhibition ([15]; measured here: combination with BGB IC20, at 0.005 µM): -32.3%
inhibition ([15]; measured here: combination with BGB IC40, at 0.005 µM): -17.1%
inhibition [15, 42]: -23.8%
inhibition ([15]; measured here: combination with cisplatin, at 0.5 µM, stronger effect = higher value): -32.5%
inhibition ([15]; measured here: combination with cisplatin, at 5 µM, stronger effect = higher value): 34.4%
inhibition ([16]; BGB combo, at 5 µM): 22.1%
inhibition ([16]; at 0.5 µM): -14.7% (inactive)
inhibition ([16]; cisplatin combo, at 5 µM): 36.7%
inhibition [16, 40]: 2.4%
inhibition [16, 41]: -16.7%
inhibition ([16]; single agent, at 5 µM): 48%
inhibition ([17]; BGB IC20 combo, at 0.005 µM): 16.5%
inhibition ([17]; BGB IC40 combo, at 0.005 µM): -7.12%
inhibition ([17]; BGB IC40 combo, at 0.05 µM): 33.8%
inhibition ([17]; at 0.5 µM): -22.9% (inactive)
inhibition ([17]; cisplatin combo, at 0.05 µM): 31.4%
inhibition ([17]; cisplatin combo, at 0.5 µM): -18.9%
inhibition ([17]; cisplatin combo, at 5 µM): -28.5%
inhibition ([17]; measured here: 5 uM single agent, at 5 µM): 9.62%
inhibition ([18]; at 0.5 µM): -18.1% (inactive)
inhibition [18, 42]: -48.9%
inhibition [18, 27]: -43.1%
inhibition [18, 28]: -31%
inhibition ([1]; at 0.5 µM): -9.93% (inactive)
inhibition ([1]; measured here: with BGB IC20, at 0.5 µM): -10.4%
inhibition ([1]; measured here: with BGB IC20, at 5 µM): 14.1%
inhibition [1, 19]: -18.2%
inhibition [1, 20]: 0.987%
inhibition ([1]; single agent, at 5 µM): 24.3%
inhibition ([2]; at 0.5 µM): -47.6% (inactive)
inhibition [2, 21]: -10.4%
inhibition [2, 22]: -126%
inhibition ([3]; at 0.5 µM): 1.82% (inactive)
inhibition [3, 23]: -13.1%
inhibition [3, 24]: 15.3%
inhibition ([4]; at 0.5 µM): 4.13% (inactive)
inhibition [4, 25]: -13.1%
inhibition [4, 26]: -27.7%
inhibition ([5]; at 0.5 µM): -14.8% (inactive)
inhibition [5, 27]: -17.8%
inhibition [5, 28]: 30.1%
inhibition ([6]; at 0.5 µM): 3.93% (inactive)
inhibition [6, 29]: 12.3%
inhibition [6, 30]: 48.9%
inhibition [6, 31]: -7.42%
inhibition [6, 32]: 42.4%
inhibition [7, 33]: 74.1%
inhibition ([7]; at 0.5 µM): 6.99% (inactive)
inhibition [7, 34]: 66.1%
inhibition [8]: 23.1% (inactive)
inhibition [8, 35]: 15.1%
inhibition [8, 36]: 28.3%
inhibition ([9]; at 0.5 µM): 5.65% (inactive)
inhibition [9, 37]: -5.97%
inhibition ([9]; cisplatin combination, at 5 µM): 60.5%
inhibition [9, 38]: 32%
inhibition ([9]; single agent, at 5 µM): 51.2%
inhibition ([10]; at 0.5 µM): -7.24% (inactive)
inhibition ([10]; cisplatin combo, at 5 µM): 23.6%
inhibition [10, 39]: -20.4%
inhibition [10, 27]: -2.75%
inhibition ([10]; single agent, at 5 µM): 34.1%
inhibition ([11]; at 0.5 µM): -17.2% (inactive)
inhibition [11, 40]: -12.4%
inhibition [11, 41]: -21.5%
inhibition ([11]; single agent, at 0.05 µM): -28.9%
inhibition ([11]; single agent, at 5 µM): 28.1%

CCCCCN(CCCCC)C(=O)C(CCC(=O)O)NC(=O)c1ccc(Cl)c(Cl)c1 (stereo not drawn)
remaining NAD [12]: 10 nM (inactive)
z-score [14]: 2.69 (active) and 0.255 (inactive)

C[C@@H]1CN(c2c(F)c(N)c3c(=O)c(C(=O)O)cn(C4CC4)c3c2F)C[C@H](C)N1
remaining NAD [12]: 10 nM (inactive)
z-score [14]: 0.565 (inactive)

NC(Cc1ccc(Cl)cc1)C(=O)O (stereo not drawn)
remaining NAD [12]: 10 nM (inactive)
z-score [14]: 0.25 (inactive)
